Experimental data from the supplement of paper PMC11732987, “Enantioselective OTUD7B fragment discovery through chemoproteomics screening and high-throughput optimisation” (Communications Chemistry, 2025).

What was measured:
Assay in all cases: log2 ratio of Biotin-Ahx-Ub-VS probe labelling (fragment/DMSO); higher = less target engagement (more negative = stronger competition), active = hit call of the paper (q ≤ 0.05, log2 ratio ≤ -1)
Conditions in all cases: compound concentration: 200 uM; treatment time: 3 h
USP9X = USP9X (UniProt Q93008)
How it was run: (§1)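 HEK293T lysate (495 µg per sample, in Tris/CHAPS/IGEPAL buffer with protease inhibitors) was treated in triplicate with fragment at 200 µM or with DMSO for 3 h. It was then treated with Biotin-Ahx-Ub-VS (0.5 µM final) for 1 h. Labelled DUBs were NeutrAvidin-enriched, digested with LysC and trypsin, and run by diaPASEF LC-MS/MS. Spectronaut label-free quantities were global-median-normalised. Values are average log2 ratios fragment/DMSO by unpaired t-test, using proteins with ≥2 unique peptides.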

UniProt O00487 = molecular target: UniProt O00487
How it was run: as §1

UniProt O00507 = molecular target: UniProt O00507
How it was run: as §1

UniProt P51784 = molecular target: UniProt P51784
How it was run: as §1

UniProt Q5T2D3 = molecular target: T1, UniProt Q5T2D3
T1 sequence (whole entry): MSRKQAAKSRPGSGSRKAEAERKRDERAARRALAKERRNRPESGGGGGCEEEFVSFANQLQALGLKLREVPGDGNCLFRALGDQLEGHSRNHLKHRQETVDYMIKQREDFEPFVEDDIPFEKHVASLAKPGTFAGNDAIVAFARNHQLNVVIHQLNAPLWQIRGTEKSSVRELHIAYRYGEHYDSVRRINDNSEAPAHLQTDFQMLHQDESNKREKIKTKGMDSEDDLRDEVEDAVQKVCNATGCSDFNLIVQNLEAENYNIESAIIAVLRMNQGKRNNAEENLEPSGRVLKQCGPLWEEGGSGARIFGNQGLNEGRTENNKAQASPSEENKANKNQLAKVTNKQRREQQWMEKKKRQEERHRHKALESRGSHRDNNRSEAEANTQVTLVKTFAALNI
How it was run: as §1

UniProt Q8TE49 = molecular target: T2, UniProt Q8TE49
T2 sequence (whole entry): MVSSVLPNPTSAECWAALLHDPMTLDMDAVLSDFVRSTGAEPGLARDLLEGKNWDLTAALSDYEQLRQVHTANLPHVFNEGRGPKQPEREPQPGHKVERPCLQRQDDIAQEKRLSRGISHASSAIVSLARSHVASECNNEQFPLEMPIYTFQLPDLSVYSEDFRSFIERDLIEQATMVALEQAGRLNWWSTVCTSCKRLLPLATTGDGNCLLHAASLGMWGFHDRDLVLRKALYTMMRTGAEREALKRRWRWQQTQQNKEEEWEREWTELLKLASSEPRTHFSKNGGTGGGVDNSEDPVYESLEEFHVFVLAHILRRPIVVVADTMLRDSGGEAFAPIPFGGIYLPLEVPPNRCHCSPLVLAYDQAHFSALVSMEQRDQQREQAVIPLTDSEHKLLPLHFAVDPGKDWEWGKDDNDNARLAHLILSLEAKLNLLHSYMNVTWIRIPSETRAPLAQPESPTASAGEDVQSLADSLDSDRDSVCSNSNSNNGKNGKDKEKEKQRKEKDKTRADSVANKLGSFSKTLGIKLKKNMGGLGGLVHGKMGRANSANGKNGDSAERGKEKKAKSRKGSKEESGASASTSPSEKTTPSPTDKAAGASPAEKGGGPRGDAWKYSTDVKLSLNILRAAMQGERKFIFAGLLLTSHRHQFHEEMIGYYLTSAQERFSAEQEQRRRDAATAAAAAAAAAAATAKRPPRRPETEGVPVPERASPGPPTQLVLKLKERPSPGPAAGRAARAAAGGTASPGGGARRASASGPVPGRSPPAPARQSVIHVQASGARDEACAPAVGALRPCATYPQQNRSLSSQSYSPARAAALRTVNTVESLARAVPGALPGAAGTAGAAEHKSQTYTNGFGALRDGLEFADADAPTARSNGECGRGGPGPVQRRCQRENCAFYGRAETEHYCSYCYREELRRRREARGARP
How it was run: as §1

UniProt Q9P2H5 = molecular target: T3, UniProt Q9P2H5
T3 sequence (whole entry): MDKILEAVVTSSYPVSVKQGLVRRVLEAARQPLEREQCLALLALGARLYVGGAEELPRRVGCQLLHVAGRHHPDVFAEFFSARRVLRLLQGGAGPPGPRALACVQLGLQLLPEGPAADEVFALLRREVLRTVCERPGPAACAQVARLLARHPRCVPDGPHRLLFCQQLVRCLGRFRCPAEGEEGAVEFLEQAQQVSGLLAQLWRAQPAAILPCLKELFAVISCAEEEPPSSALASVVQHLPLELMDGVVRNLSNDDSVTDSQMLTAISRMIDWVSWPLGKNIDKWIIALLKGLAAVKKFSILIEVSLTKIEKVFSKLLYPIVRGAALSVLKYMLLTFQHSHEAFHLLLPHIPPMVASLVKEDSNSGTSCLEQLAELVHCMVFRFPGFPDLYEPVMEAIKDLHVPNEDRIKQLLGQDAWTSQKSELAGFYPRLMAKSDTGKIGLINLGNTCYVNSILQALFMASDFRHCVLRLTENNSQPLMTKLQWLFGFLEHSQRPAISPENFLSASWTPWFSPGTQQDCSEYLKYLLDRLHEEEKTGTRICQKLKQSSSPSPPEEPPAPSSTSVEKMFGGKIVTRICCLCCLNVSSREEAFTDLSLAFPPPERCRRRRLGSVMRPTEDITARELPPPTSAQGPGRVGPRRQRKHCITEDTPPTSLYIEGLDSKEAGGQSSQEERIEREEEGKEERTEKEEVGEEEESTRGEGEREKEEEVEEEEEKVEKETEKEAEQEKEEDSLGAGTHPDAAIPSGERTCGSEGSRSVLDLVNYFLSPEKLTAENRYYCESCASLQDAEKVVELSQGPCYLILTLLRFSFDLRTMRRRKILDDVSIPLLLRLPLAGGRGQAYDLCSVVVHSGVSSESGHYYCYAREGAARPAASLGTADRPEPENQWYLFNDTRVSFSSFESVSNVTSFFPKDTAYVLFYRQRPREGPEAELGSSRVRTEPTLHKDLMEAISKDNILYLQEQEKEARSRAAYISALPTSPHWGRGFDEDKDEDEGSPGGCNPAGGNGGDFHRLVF
How it was run: as §1

UniProt Q9UGI0 = molecular target: T4, UniProt Q9UGI0
T4 sequence (whole entry): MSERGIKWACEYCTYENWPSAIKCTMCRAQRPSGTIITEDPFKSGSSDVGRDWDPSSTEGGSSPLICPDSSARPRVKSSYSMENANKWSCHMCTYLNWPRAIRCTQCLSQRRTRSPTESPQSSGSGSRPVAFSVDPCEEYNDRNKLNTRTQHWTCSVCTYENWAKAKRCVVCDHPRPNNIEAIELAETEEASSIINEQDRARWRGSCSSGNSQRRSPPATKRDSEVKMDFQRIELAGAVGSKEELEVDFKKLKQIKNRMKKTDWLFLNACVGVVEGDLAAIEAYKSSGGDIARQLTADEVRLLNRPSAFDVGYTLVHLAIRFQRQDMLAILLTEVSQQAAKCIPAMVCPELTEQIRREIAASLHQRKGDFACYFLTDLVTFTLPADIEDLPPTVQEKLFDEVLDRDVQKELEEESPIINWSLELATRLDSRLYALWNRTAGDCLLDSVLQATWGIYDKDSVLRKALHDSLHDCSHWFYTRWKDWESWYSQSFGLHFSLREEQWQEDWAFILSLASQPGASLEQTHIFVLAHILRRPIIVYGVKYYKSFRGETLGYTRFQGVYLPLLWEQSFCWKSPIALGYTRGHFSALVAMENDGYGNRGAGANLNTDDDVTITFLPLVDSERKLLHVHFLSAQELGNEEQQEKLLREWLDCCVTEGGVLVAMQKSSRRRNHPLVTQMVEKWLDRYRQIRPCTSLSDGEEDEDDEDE
How it was run: as §1

YOD1 = molecular target: T5, YOD1 (UniProt Q5VVQ6)
T5 sequence (whole entry): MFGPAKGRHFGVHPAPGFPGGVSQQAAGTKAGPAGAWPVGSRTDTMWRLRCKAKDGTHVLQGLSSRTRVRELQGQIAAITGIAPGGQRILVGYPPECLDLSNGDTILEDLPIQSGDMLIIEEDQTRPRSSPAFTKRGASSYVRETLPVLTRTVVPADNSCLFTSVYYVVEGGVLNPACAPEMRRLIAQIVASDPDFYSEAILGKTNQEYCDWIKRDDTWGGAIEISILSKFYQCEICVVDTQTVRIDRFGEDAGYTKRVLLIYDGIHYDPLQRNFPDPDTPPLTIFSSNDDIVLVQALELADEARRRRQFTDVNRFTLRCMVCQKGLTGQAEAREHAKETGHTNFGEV
How it was run: as §1

Measured: log2 ratio of Biotin-Ahx-Ub-VS probe labelling

Sequence of UniProt O00507 (O00507 whole entry): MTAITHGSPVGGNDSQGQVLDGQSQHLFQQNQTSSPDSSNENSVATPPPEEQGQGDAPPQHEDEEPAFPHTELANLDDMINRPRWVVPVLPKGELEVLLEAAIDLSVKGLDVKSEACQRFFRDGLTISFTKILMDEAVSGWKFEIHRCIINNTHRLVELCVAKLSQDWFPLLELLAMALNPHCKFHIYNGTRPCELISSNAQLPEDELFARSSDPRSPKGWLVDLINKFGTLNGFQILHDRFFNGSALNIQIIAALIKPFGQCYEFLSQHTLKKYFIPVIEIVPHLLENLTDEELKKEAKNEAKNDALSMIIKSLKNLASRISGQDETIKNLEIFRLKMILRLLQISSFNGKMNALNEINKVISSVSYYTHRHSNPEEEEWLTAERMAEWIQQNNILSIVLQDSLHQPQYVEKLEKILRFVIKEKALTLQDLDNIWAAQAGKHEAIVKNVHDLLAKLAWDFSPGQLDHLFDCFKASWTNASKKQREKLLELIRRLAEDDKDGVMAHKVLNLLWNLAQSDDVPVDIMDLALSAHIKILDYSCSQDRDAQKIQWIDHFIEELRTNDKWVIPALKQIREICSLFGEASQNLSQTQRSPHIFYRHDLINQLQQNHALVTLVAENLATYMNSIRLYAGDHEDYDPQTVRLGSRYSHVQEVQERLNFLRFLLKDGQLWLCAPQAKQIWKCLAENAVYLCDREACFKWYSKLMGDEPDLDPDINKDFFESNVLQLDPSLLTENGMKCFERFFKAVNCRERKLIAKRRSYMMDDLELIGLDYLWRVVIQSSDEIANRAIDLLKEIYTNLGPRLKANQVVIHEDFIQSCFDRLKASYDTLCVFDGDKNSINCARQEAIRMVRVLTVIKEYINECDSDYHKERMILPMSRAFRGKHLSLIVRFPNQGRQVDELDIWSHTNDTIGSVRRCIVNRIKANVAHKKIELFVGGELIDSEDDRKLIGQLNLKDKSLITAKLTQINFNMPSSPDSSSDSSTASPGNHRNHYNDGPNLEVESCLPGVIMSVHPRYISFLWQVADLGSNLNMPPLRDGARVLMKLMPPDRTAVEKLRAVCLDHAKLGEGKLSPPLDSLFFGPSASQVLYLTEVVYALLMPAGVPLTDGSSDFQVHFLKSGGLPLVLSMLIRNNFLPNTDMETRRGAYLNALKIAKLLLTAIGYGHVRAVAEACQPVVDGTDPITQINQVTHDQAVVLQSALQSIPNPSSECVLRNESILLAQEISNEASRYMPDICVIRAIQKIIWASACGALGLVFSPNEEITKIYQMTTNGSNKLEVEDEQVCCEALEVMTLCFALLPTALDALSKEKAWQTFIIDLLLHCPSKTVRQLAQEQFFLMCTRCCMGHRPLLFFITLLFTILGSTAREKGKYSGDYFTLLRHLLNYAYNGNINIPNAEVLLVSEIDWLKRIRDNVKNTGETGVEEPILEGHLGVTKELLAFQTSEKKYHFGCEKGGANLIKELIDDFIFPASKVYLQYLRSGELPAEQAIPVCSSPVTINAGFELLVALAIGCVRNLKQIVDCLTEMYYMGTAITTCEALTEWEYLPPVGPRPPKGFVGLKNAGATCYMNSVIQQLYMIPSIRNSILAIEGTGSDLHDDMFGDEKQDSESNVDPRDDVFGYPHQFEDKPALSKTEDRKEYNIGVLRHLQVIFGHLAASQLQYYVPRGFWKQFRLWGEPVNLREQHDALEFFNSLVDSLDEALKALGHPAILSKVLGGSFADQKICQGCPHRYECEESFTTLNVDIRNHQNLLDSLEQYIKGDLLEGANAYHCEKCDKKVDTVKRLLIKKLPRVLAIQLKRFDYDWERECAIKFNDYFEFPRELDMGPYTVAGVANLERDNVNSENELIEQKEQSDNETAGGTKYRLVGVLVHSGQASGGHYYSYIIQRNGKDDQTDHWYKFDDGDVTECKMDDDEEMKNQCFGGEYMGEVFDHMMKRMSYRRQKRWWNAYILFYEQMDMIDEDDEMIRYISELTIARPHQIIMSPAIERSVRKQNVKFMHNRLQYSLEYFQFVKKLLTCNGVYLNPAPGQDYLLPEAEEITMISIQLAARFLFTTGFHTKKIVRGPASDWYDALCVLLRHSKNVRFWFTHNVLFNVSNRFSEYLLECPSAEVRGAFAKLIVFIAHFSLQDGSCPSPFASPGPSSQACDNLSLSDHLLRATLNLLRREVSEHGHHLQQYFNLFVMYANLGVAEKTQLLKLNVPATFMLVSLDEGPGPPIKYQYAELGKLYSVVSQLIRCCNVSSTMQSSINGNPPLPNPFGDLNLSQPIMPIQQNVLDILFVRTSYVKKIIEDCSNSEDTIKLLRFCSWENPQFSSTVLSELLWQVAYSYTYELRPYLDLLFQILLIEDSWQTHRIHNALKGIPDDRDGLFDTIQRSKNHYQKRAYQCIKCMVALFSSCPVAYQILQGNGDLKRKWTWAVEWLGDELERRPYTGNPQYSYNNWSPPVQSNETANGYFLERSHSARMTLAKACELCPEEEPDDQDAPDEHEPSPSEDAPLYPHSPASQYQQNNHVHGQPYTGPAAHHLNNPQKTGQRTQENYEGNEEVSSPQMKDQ
Sequence of UniProt O00487 (O00487 whole entry): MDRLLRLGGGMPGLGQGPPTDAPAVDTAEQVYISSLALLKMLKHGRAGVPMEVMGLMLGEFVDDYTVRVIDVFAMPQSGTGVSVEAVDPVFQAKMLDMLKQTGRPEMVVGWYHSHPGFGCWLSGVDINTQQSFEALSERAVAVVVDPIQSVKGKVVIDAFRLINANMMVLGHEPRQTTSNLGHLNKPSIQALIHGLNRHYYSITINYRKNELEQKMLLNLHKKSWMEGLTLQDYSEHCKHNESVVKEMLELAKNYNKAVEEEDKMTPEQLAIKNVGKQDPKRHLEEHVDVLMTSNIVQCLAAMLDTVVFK
Sequence of UniProt P51784 (P51784 whole entry): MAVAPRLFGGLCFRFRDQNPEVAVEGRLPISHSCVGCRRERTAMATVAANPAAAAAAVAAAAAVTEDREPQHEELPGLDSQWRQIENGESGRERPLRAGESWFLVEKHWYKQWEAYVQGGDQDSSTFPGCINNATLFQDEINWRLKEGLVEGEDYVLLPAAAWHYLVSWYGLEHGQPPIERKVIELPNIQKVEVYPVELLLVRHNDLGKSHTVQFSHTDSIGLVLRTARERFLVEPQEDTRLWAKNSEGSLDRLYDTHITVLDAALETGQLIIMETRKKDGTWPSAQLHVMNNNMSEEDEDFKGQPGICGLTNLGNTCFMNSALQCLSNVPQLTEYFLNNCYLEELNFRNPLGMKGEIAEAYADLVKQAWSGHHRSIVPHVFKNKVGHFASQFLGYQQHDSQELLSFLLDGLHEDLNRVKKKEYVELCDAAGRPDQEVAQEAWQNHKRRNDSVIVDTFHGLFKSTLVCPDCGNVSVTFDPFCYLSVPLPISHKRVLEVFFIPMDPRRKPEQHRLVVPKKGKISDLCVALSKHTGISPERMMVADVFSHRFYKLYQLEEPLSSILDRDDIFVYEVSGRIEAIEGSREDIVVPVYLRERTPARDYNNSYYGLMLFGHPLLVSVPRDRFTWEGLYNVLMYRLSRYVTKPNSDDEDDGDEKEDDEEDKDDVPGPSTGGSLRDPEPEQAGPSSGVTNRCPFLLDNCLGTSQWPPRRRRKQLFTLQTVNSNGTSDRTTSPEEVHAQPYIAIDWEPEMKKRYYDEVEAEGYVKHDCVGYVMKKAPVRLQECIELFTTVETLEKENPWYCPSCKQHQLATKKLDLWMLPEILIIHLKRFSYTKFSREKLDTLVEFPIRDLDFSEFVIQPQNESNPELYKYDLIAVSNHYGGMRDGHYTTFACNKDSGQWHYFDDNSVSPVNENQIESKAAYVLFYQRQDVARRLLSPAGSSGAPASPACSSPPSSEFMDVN

Cc1n[nH]c2c1CN(C(=O)CCl)CC2
inactive: USP9X -0.85 | UniProt O00487 -0.184 | UniProt O00507 -0.966 | UniProt P51784 -0.554 | UniProt Q5T2D3 -0.696 | UniProt Q9P2H5 -0.801 | YOD1 -0.674
active: UniProt Q8TE49 -1.43 | UniProt Q9UGI0 -1.32
